Rows were chosen to be rich in hits. Some 4.8% of all compounds tested hit in one or more screens of this group.
TIM10 inh: growth inhibitors of TIM10 yeast strain; inhibition, % at 10 µM; 330,000 compounds, 1.4% hits; S. cerevisiae TIM10 strain growth, BacTiter-Glo luminescence, 24 h; AID 463195;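 active = inhibition of 40% or more at the single tested concentration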;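 note: wild-type TIM10 isogenic control strain grown at permissive 25 °C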
NALP1 yeast inh: NALP1 inhibition; inhibition, % at 10 µM; AID 2071; 280,000 compounds, 0.61% hits; S. cerevisiae NALP1/ASC/caspase-1 growth, X-gal OD620, 72 h; in the data active = inhibition mostly above about 24%, no sharp cut-off; inactive = mostly below about 32%
tim23-1 inh: tim23-1 yeast growth inhibition; S. cerevisiae tim23-1 growth, BacTiter-Glo luminescence, 24 h; AID 463212; 330,000 compounds, 1.3% hits; inhibition, % at 20 µM;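 active = growth inhibition of the mutant yeast at or above 50%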;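 note: temperature-sensitive mutant grown at 25 °C; plate controls were DMSO-treated mutant yeast for no effect and medium wells lacking yeast for full effect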
tim10-1 inh: tim10-1 yeast growth inhibition; inhibition, % at 20 µM; 330,000 compounds, 2.2% hits; S. cerevisiae tim10-1 ts strain growth, BacTiter-Glo, 24 h;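 active = inhibition of at least 40%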;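 note: mutant grown at 25 °C; 0% = DMSO wells with yeast and 100% = wells holding no yeast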
PfHsp90 yeast 2: growth inhibition of yeast expressing Plasmodium Hsp90; S. cerevisiae expressing PfHsp90, BacTiter-Glo ATP, 48 h; yeast lacking PDR1 and PDR3 efflux regulators; inhibition, % at 9.4 µM; 310,000 compounds, 0.32% hits; AID 504621;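 active = every replicate shows inhibition above about 80%, whatever the replicate mean, limit read from the data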;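 note: 0% = DMSO neutral controls and 100% = 20 µM radicicol positive controls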
SKKanGAS inh: blocks kanamycin growth of S. pyogenes SKKanGAS strain; BacTiter-Glo, 6 h; inhibition, % at 7.5 µM; 300,000 compounds, 1.3% hits; AID 1662;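 active = mean replicate score, as percent of positive control median, at least 50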;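 note: strain carries kanamycin resistance gene driven by streptokinase promoter and grows in 40 µg/ml kanamycin; loss of luminescence reflects streptokinase promoter inhibition or plain growth inhibition; 0% = median of DMSO wells and 100% = positive control at its reference dose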
tim10-1 confirm: confirmation of tim10-1 mutant yeast growth inhibitors; AID 463213; S. cerevisiae tim10-1 ts strain growth, BacTiter-Glo, 24 h; shares compounds with tim10-1 inh; 7,400 compounds, 56% hits; inhibition, % at 20 µM;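 active = inhibition of yeast growth at or above a set limit in either of two repeat tests at 20 µM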;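 note: tim10-1 mutant grown at permissive 25 °C to find synthetic lethal compounds; 0% = DMSO yeast wells and 100% = medium wells without yeast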
TIM10 conf: TIM10 yeast growth inhibition, confirmed; shares compounds with TIM10 inh; S. cerevisiae tim10 strain growth, BacTiter-Glo luminescence, 24 h; inhibition, % at 10 µM; 4,600 compounds, 63% hits; AID 463215;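 active = inhibition of yeast growth at or above a set limit in either of two replicates at 10 µM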;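 note: this counterscreen used the strain with wild-type TIM10; 0% = yeast with DMSO and 100% = medium wells lacking yeast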
tim23-1 confirm: confirmation of tim23-1 mutant yeast growth inhibitors; shares compounds with tim23-1 inh; S. cerevisiae tim23-1 growth, BacTiter-Glo luminescence, 24 h; inhibition, % at 20 µM; 4,400 compounds, 83% hits;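 active = inhibition above about 39% in either of two replicate wells at 20 µM, limit read from the data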;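 note: temperature-sensitive tim23-1 mutant grown at 25 °C; 0% = DMSO wells with yeast and 100% = medium wells without yeast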
* hit, by the source's call.

How did COc1cccc(/C=N/NC(=O)NC23CC4CC(CC(C4)C2)C3)c1O do in these assays?
TIM10 inh: 42*; tim23-1 inh: 52*; tim10-1 inh: 52*; SKKanGAS inh: 97*; tim10-1 confirm: 17; TIM10 conf: 39*; tim23-1 confirm: 47*

How did Cn1c(=O)oc2cc(S(=O)(=O)NCc3ccccn3)ccc21 do in these assays?
TIM10 inh: -13; NALP1 yeast inh: -17; tim23-1 inh: 12; tim10-1 inh: 2; PfHsp90 yeast 2: -12; SKKanGAS inh: -7

Results for COC1=C(C)C(O)=C(C(=O)/C=C/c2ccccc2)C(=O)C1(C)C ?
TIM10 inh: 18; NALP1 yeast inh: 14; tim23-1 inh: 57*; tim10-1 inh: 44*; PfHsp90 yeast 2: 20; SKKanGAS inh: -3; tim10-1 confirm: 21; tim23-1 confirm: 48*

Results for C/C(=N\NC(=S)Nc1cccc(C)c1)c1ccccc1 ?
TIM10 inh: 60*; NALP1 yeast inh: 8; tim23-1 inh: 51*; tim10-1 inh: 51*; PfHsp90 yeast 2: -16; SKKanGAS inh: 22; tim10-1 confirm: 50*; TIM10 conf: -23; tim23-1 confirm: 52*

How did CCN1C(=O)/C(=C\N(C(C)=O)c2ccccc2)OC1=S do in these assays?
TIM10 inh: 61*; NALP1 yeast inh: -8; tim23-1 inh: 70*; tim10-1 inh: 49*; PfHsp90 yeast 2: -8; SKKanGAS inh: -3; tim10-1 confirm: 57*; TIM10 conf: 58*; tim23-1 confirm: 57*

What do the screens show for `Cc1ccc(NC(=O)c2ccccc2)cc1`?
TIM10 inh: 1; NALP1 yeast inh: -3; tim23-1 inh: 9; tim10-1 inh: -2; SKKanGAS inh: 3

How did COc1cc(OCc2ccccc2)c(OC)c(OCc2ccccc2)c1 do in these assays?
PfHsp90 yeast 2: 25

How did N/C(Cc1ccc(Cl)c(Cl)c1)=N\OC(=O)c1cccs1 do in these assays?
TIM10 inh: 86*; NALP1 yeast inh: 22; tim23-1 inh: 62*; tim10-1 inh: 56*; PfHsp90 yeast 2: 104*; SKKanGAS inh: 7; tim10-1 confirm: -4; TIM10 conf: 84*; tim23-1 confirm: 42*

Results for O=C(Nc1ccncc1)c1ccc(N2CCCC2=O)cc1 ?
TIM10 inh: 8; tim23-1 inh: -6; tim10-1 inh: -1; PfHsp90 yeast 2: 30; SKKanGAS inh: 0

What do the screens show for `CCn1ccnc1C(O)c1ccc(N(C)C)cc1` (stereo unspecified)?
TIM10 inh: 3; NALP1 yeast inh: -1; tim23-1 inh: 3; tim10-1 inh: -1; PfHsp90 yeast 2: 20; SKKanGAS inh: 5

Results for CCCCNc1c(-c2ccc(SC(C)CC)cc2)nc2ccccn12 (stereo unspecified) ?
TIM10 inh: 45*; tim23-1 inh: 59*; tim10-1 inh: 48*; PfHsp90 yeast 2: 41; SKKanGAS inh: 78*; tim10-1 confirm: 55*; TIM10 conf: 35*; tim23-1 confirm: 63*

How did Cc1ccc(S(=O)(=O)NN2C(=O)/C(=C/c3cccc(F)c3)SC2=S)cc1 do in these assays?
TIM10 inh: 40*; NALP1 yeast inh: 2; tim23-1 inh: 71*; tim10-1 inh: 47*; PfHsp90 yeast 2: -65; SKKanGAS inh: 5; tim10-1 confirm: 28; TIM10 conf: 40*; tim23-1 confirm: -24

Compound activity (PubChem)
